Results on 28 compounds are retold here after PubChem BioAssay AID1578 (Sanford-Burnham Center for Chemical Genomics, 2009).

About 3,000 (1%) of roughly 290,000 compounds were called active. Cut-off read from the data, not from the text of the source: active = inhibition mostly above about 36% (no sharp cut-off); inactive = mostly below about 34%. This excerpt belongs to a sample that is enriched for actives.

What is called inhibition is the drop in the measured response relative to a control, in per cent.

This experiment can be described thus: inhibition of NOD1-driven NF-kB reporter – cell-based, luminescence, uHTS, primary screen (AID 1578).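 Note: HEK-293T reporter cells stimulated with the NOD1 agonist gamma-tri-DAP.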 As to conditions: NOD1-driven NF-kB luciferase reporter cells, at 4 µM, stronger effect = higher value.
With `Cc1cc(C2=NNC(=NC3CC3)SC2)c(C)n1-c1ccccc1F`, the inhibition was 96.7% (active).

On to `Cc1nc(SCC(=O)NCc2ccco2)c2oc3ccccc3c2n1`, for which the inhibition was -2.6% (inactive).

In the case of `CSc1ccc(/C=N/Nc2cccc(C(=O)O)c2)cc1`, the inhibition is 83.8% (active).

As for `CCC(=O)c1ccc(OCC(=O)Nc2ccc(N3CCOCC3)cc2N2CCOCC2)cc1`, the inhibition was -43.2% (inactive).

For the compound `O=C(COC(=O)c1ccco1)NC1CCCC1`, the inhibition is -23.8% (inactive).

With `COC(=O)c1c(C)noc1-c1ccc(Cl)cc1`, the inhibition is -8.4% (inactive).

As for `Cc1ccc(N2C(S)=C(C#N)C(=O)NC2c2ccco2)cc1` (stereo not drawn), the inhibition was -33.2% (inactive).

On to `OC(CNc1ncnc2sccc12)c1ccccc1` (stereo not drawn), for which the inhibition was -2.4% (inactive).

Take `Cc1ccc(NC(=O)c2cc(-n3cnnc3)ccc2Cl)c(C)c1`: the inhibition is 63.4% (active).

On to `CCCCC(=O)Nc1cc(OCC)c(NC(=S)NC)cc1OCC`, for which the inhibition is -5.5% (inactive).

Turning to `Cc1c(C(c2cccc(Br)c2)c2c(C)n(C)n(-c3ccccc3)c2=O)c(=O)n(-c2ccccc2)n1C`, the inhibition was -14% (inactive).

Regarding `Cc1onc(-c2ccccc2Cl)c1C(=O)N/N=C(\N)COc1ccc(Cl)cc1`, the inhibition was 8.6% (inactive).

Consider `C(=N\Nc1nc2ccccc2[nH]1)/c1ccc2ncccc2c1`, for which the inhibition is 18.6% (inactive).

For `CSc1ccc(/C=N/NC(=O)CNc2ccc3ccccc3c2)cc1`, the inhibition is -16.8% (inactive).

Consider `CCOc1ccc(/C(O)=C2/C(=O)C(=O)N(c3ncccn3)C2c2ccc(C)cc2)cc1` (stereo not drawn), for which the inhibition was -0.8% (inactive).

Turning to `CCN(CC(=O)Nc1c(F)cccc1F)C(=O)c1n[nH]c2ccccc12`, the inhibition is -21.6% (inactive).

On to `O=c1cnc2ccccc2n1Cc1ccc(Br)cc1`, for which the inhibition is -18.3% (inactive).

Regarding `COc1ccc(S(=O)(=O)NC(N)=NCCc2ccc(OC)c(OC)c2)cc1C`, the inhibition was -11.6% (inactive).

On to `CCNC(=S)Nc1cccc(F)c1C`, for which the inhibition is -29.3% (inactive).

On to `COc1cc(C(=O)N/N=C/c2ccc3c(c2)c2ccccc2n3C)ccc1O`, for which the inhibition was 32.9% (inactive).

On to `COc1cccc(-c2nnc3sc(C4CCCCC4)nn23)c1`, for which the inhibition is 96.4% (active).

With `O=C(O)Cc1ccc(NC(=S)NCc2ccco2)cc1`, the inhibition was -27.1% (inactive).

Consider `COc1ccccc1Nc1ncnc2sccc12`, for which the inhibition is -5.2% (inactive).

For `CCN=C1NN=C(c2cc(C)n(Cc3ccco3)c2C)CS1`, the inhibition is 81.7% (active).

Consider `O=C(c1ccco1)N(Cc1ccccc1)c1cccc([N+](=O)[O-])c1`, for which the inhibition is 24% (inactive).

For `CC(C)NC(=S)N1CCN(Cc2ccc3c(c2)OCO3)CC1`, the inhibition is -10.8% (inactive).

On to `CC(C)NC(=O)CSc1nc(N)c(-c2ccccc2)c(=O)[nH]1`, for which the inhibition is 7.6% (inactive).

In the case of `CCn1ccnc1[C@@H]1C[C@H]2CN(c3ccccc3OC)C(=O)[C@]23CCCN13`, the inhibition is -22.3% (inactive).
